Data: PubChem BioAssay (NCATS)
Values joined by “and” are separate entries in the source; they are usually repeats but may differ in a detail not shown here. Equal values may be shown once. Records with an inconclusive call do not appear. Entries that show only a call come without a potency. The source holds several records for some structures; these can differ, active in one and inactive in another. A number with no mark means an inactive call. Active and inactive are the calls of the source. Calls come from the whole dose curve; as a rule, active = well fitted curve in the direction sought with a large enough effect; inconclusive = small, poorly fitted or top-dose-only effect, or another doubt; inactive = no such curve, though single readings can be large; an effect the other way counts as inactive or inconclusive.

How the values were obtained:
[1] = target: Cytochrome P450 3A7 (Homo sapiens) (UniProt P24462); assay: Cytochrome P450 family 3 subfamily A member 7 (CYP3A7) small molecule antagonists: luciferase biochemical qHTS assay (AID 1963596); note: nearly all actives have a fitted effect of over 40% in size; note: potency is the fitted concentration of half-maximal effect
Sequence of Cytochrome P450 3A7 (Homo sapiens) (P24462 whole entry, looked up): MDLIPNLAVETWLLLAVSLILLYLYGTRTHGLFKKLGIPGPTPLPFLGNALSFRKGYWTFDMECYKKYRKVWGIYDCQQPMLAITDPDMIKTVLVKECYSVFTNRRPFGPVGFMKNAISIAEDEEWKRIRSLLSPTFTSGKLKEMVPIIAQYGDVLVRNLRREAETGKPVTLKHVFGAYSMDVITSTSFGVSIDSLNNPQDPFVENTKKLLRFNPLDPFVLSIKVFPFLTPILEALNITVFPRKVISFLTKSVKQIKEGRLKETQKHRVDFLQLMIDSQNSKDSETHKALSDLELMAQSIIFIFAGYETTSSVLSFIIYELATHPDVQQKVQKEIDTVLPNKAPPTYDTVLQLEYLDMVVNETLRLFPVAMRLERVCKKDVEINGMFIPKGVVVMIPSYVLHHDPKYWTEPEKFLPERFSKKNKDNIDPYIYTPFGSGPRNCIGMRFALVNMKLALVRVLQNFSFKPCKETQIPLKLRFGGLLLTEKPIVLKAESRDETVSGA
Outline: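 Biochemical CYP3A7 activity measured with P450-Glo system: luciferin formed from proluciferin substrate in NADPH-driven reaction (1 h, room temperature) after 10 min compound preincubation. Signal in relative luminescence units.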

[2] = Viability qHTS for spleen associated tyrosine kinase inhibitor (SYKi) naive MV4-11 cells (AID 1963823); note: nearly all actives have a fitted effect of over 40% in size; note: potency is the fitted concentration of half-maximal effect
Outline: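 In this viability screen, compounds acted on SYK inhibitor naive MV4-11 cells for three days (72 hr, 37 C). Remaining viable cells were measured by CellTiter-Glo luminescence following a 10 min room-temperature development.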

[3] = Viability qHTS for spleen associated tyrosine kinase inhibitor (SYKi) drug resistant MV4-11 cells (AID 1963824); note: nearly all actives have a fitted effect of over 35% in size; note: potency is the fitted concentration of half-maximal effect
Outline: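 SYK-inhibitor-resistant MV4-11 AML cells were seeded at 500 per well onto compound and cultured 72 hours (37 °C, 5% CO2). CellTiter-Glo was then added, and after 10 min at room temperature, luminescence gave viability.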

[4] = Cellular viability qHTS for adrenocortical cancer (ACC) cell line SW-13 (AID 1963989); settings: SW-13 ACC cells viability, CellTiter-Glo, 48 h; activity (max response): hits give low values;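 note: cells grown in serum-free medium with ITS supplement; nearly all actives have a fitted effect of over 65% in size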
Outline: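 Here, serum-free SW-13 cultures were dosed up to 46 uM. Following 48 h, ATP-dependent luminescence (CellTiter-Glo) reported viable cells, and logistic modeling produced IC50 values.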

[5] = Cellular viability qHTS for adrenocortical cancer (ACC) cell line NCI-H295R (AID 1963990); note: nearly all actives have a fitted effect of over 60% in size
Outline: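 Viability of NCI-H295R after 48 h of treatment (final up to 46 uM) measured through cellular ATP luminescence.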

Cc1cc(F)ccc1-c1nc(NCCN=C(N)NC#N)nc2c1ccc(=O)n2-c1c(F)cccc1F
Potency [1]: inactive
Potency [2]: 14.6 µM (active)
Potency [3]: 14.6 µM (active)

O=C(O)c1cccc(S(=O)(=O)N2CCc3ccccc3C2)c1
Potency [1]: inactive
Potency [2]: inactive
Potency [3]: inactive

CCN(CC)Cc1ccc(C(=O)N(CCc2ccccc2OC)[C@@H]2CCNC2)cc1
Potency [1]: inactive
Potency [2]: 3.17 µM (active)
Potency [3]: 3.17 µM (active)

O=C(O)[C@H]1Cc2ccccc2CN1
activity change, negative = inhibition [1]: 2.34% [at 11.5 µM]
viability (% of control) [2]: 95.6% [at 4.97 µM]

Cc1cc(CC(=O)O)n(C)c1C(=O)c1ccc(Cl)cc1
Potency [1]: inactive
Potency [2]: inactive

CNC(=O)c1cnn(-c2nc(N)c3ncn([C@@H]4O[C@H](CO)[C@@H](O)[C@H]4O)c3n2)c1
Potency [1]: inactive
Potency [2]: inactive
Potency [3]: inactive

NC(=O)c1ccc([N+](=O)[O-])cc1Cl
Potency [1]: inactive
Potency [2]: inactive
Potency [3]: inactive

C=CC(=O)N1CCN(C(=O)c2cc(-c3cc(Cl)ccc3Cl)c(Cl)cc2OC)CC1
Potency [1]: inactive
Potency [2]: 8.2 µM (active)
Potency [3]: 6.51 µM (active)

COc1cccc(OC)c1-c1ccc(C[C@H](NC(=O)c2c(Cl)cccc2Cl)C(=O)O)cc1
Potency [1]: inactive
Potency [2]: inactive
Potency [3]: inactive

C[C@@H]([C@@H](O)c1ccc(O)cc1)N1CCC(O)(c2ccccc2)CC1
Potency [1]: inactive
Potency [2]: inactive

N#Cc1cc(CN2CCC(Nc3ncnc4sc(Cl)cc34)CC2)ccc1F
Potency [1]: inactive
Potency [2]: 9.2 µM (active)
Potency [3]: 13 µM (active)

CC1(C)Oc2ncnc(N)c2N=C1c1ccc(C2CCC(CC(=O)O)CC2)cc1 (centres undefined)
Potency [1]: inactive
Potency [2]: inactive
Potency [3]: inactive

CCC(C)C(N)C(=O)NCCN1CCOCC1 (centres undefined)
Potency [1]: inactive
Potency [2]: inactive
Potency [3]: inactive

CN1CCN(c2nc(-c3ccc(C(=O)NC4(C(=O)NCC#N)CCCCC4)cc3)cs2)CC1
Potency [1]: inactive
Potency [2]: inactive
Potency [3]: inactive

CCCCc1ccc(C(=O)Nc2cc(-c3ccc(Cl)cc3)nn2-c2ccc(Cl)cc2)cc1
Potency [1]: inactive
Potency [2]: inactive
Potency [3]: inactive

CN[C@H](CNC(=O)N1CCC[C@@H]([C@@H](OCCNC(=O)OC)c2cccc(Cl)c2)C1)C[C@H]1CCCOC1
Potency [1]: inactive
Potency [2]: inactive
Potency [3]: inactive

CCN(CC)CCCC(C)Nc1ccnc2cc(Cl)ccc12 (centres undefined)
Potency [1]: inactive
Potency [2]: 8.2 µM (active)
viability (% of control) [2]: 72.7% [at 9.25 µM]
Potency [3]: 10.3 µM (active)
activity (max response) [4]: 0.695% and -16.4%
Potency [5]: inactive

c1cc(-c2cc(C3CCNCC3)[nH]n2)ccn1
Potency [1]: inactive
Potency [2]: inactive
Potency [3]: inactive

N#Cc1ccc2[nH]c(O)c(-c3ccc(CN4CCOCC4)cn3)c2c1
Potency [1]: inactive
Potency [2]: inactive
Potency [3]: inactive

O=C(NCCCCN1CCN(c2cccc(Cl)c2Cl)CC1)c1cc2ccccc2s1
Potency [1]: 2.82 µM (active)
Potency [2]: 23.1 µM (active)
Potency [3]: 23.1 µM (active)

O=S(=O)(Cc1ccccc1)Nc1ccc(-c2ccc3c(cnn3-c3ccc(F)cc3)c2)c(C(F)(F)F)c1
Potency [1]: 12 µM (active)
Potency [2]: 16.4 µM (active)
Potency [3]: 20.6 µM (active)

N#Cc1ccc(C(=O)N2CCC3(CC2)N=C(N)c2c(F)ccc(F)c2N3)cn1
Potency [1]: inactive
Potency [2]: inactive
Potency [3]: inactive

N[C@@H](CC(=O)Nc1ccc(Oc2cc(F)c(F)cc2Br)cc1)C(=O)O
Potency [1]: inactive
Potency [2]: inactive
Potency [3]: inactive

CC(=O)SCC(=O)c1ccc(NS(=O)(=O)c2ccc(OCCCN(C)C)cc2)nc1
Potency [1]: inactive
Potency [2]: 2.59 µM (active)
Potency [3]: 2.91 µM (active)

O=C(c1ccc(Cl)c([N+](=O)[O-])c1)N1CCN(c2ccccc2F)CC1
Potency [1]: inactive
Potency [2]: 23.1 µM (active)
Potency [3]: 18.4 µM (active)

O=C(Nc1nnc(-c2ccc3c(c2)OCCO3)o1)C1CCCCC1
Potency [1]: inactive
Potency [2]: inactive
Potency [3]: inactive

O=C(Nc1ccc(N2CCC(C(=O)N3CCOCC3)CC2)cc1)c1cnc(Oc2ccccc2)nc1
Potency [1]: inactive
Potency [2]: inactive
Potency [3]: inactive

O=C(O)c1ccc(OCCCOc2ccc(C(=O)O)cc2)cc1
Potency [1]: inactive
Potency [2]: inactive
Potency [3]: inactive

CCNC(=O)C1CC(F)(c2ccc(CN3CCCC3)c(F)c2)C1 (centres undefined)
Potency [1]: inactive
Potency [2]: inactive
Potency [3]: inactive

CN(c1ccc(NC(=O)Nc2ccccc2)cc1)S(=O)(=O)c1cnn(-c2ccc(F)cc2)c1
Potency [1]: inactive
Potency [2]: 16.4 µM (active)
Potency [3]: 23.1 µM (active)

COc1ccc(CCO[C@@H]2CCCC[C@H]2N2CC[C@@H](O)C2)cc1OC
Potency [1]: inactive
Potency [2]: inactive
Potency [3]: inactive

COc1ccc(-c2ccc(-c3cn(C(=O)N4CCCCC4c4ccccc4)nn3)cc2)cc1 (centres undefined)
Potency [1]: inactive
Potency [2]: inactive
Potency [3]: 0.517 µM (active)

O=C(NC1CCN(CC(F)(F)F)CC1)c1ccc(-c2cccc(F)c2)nc1
Potency [1]: inactive
Potency [2]: inactive
Potency [3]: inactive
